Experimental data as given in the supplement of paper PMC3334620.
Over roughly 33,000 sequences, “E-score (-0.5 to 0.5)” has its median near -0.036; the highest 2% begin near 0.37. Many of the other results were omitted from the sample, so the highest values are more common in it than they were.

Target: T1, Yer064c (UniProt P40041)
T1 sequence: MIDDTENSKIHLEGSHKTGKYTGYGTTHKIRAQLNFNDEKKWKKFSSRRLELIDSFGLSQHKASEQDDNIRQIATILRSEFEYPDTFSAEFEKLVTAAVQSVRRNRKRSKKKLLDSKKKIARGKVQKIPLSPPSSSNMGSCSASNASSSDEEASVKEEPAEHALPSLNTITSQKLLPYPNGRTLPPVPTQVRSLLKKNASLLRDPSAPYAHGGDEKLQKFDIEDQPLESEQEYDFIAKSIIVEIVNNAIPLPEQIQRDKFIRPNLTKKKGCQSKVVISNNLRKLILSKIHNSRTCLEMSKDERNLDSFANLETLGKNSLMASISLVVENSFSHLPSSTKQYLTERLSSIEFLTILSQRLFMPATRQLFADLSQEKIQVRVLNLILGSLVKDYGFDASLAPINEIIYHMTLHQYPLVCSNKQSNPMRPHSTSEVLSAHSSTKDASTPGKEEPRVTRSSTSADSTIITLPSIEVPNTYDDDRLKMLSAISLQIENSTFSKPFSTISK
Test: PBM E-score (8-mer binding enrichment) (E-score (-0.5 to 0.5)); higher = stronger / more preferred TF binding
Details: protein concentration: 200 nM; construct: GST-full length
Procedure: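 Universal 'all 10-mer' protein binding microarrays (Agilent AMADID 015681) probed with GST-tagged S. cerevisiae TFs (full-length or DBD) made by in vitro transcription/translation (PURExpress), about 100-200 nM. Bound TF was detected with fluorescent anti-GST. Each ungapped 8-mer (which stands for itself and its reverse complement) is scored by the PBM enrichment score (E-score), a modified Wilcoxon-Mann-Whitney statistic from -0.5 to +0.5, computed with the Universal PBM Analysis Suite. Scale: above 0.35 generally sequence-specific binding.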

Sequence | PBM E-score
CAAGACGC | -0.166
CCAGAGGA | 0.00907
GTACCGAC | -0.057
CTCAATCC | 0.146
AGATGGTC | -0.295
ACTCACTA | 0.346
AGGCCTGC | -0.27
CAGTCGCA | 0.15
AAGTCAAG | 0.283
AGAGACTG | 0.0785
AGACTAAT | 0.389
AAAGACCA | -0.029
GACTATAC | 0.413
AAGTCACA | 0.414
AGAGTCAA | 0.436
ACAATTAA | 0.144
ATGCCAAG | -0.0388
GTCACCAC | 0.29
GGCAAGAC | -0.163
CACCCATC | 0.102
CGTGATTC | 0.418
CGCTCCCG | 0.17
AAGTCTTA | 0.213
CCTTTATC | -0.243
TCTAATCA | 0.386

Sequence | PBM E-score
CATGACAA | -0.00212
CCTACGAA | -0.211
ACCTTCGA | 0.00431
CTGGTTAA | 0.162
CTATAGTA | 0.0624
CGCTCATC | 0.0112
TCCCCCGA | -0.176
ACGACTGA | 0.321
AAAACTCT | -0.168
GAGGACCA | -0.0209
GTAACTTA | 0.166
GAGAGCCA | 0.132
AACTATTA | -0.00806
GTTGACTA | 0.457
CGTACGCA | -0.195
CCCGAGTC | 0.329
CGAGGGAA | -0.0997
ATTAGCCG | -0.106
GTCGCTCA | 0.171
TAGTGCGA | -0.0974
GGATTCAA | 0.18
AAGAGCCC | -0.196
CAACTCCC | -0.15
CGTCTTTC | -0.108
ATGCCGAG | -0.0321

Sequence | PBM E-score
AACTAAAA | 0.0564
TATAGTAA | 0.0693
ACCTTGAA | 0.0165
CATCTACG | 0.104
GTTAGTGA | 0.171
ACTCTTAT | 0.241
CAGTCACC | 0.423
CGTCAAGA | -0.229
TATCATGA | 0.256
CGGTGCAG | -0.0907
GGGACTCA | 0.405
ATGTCATA | 0.013
AATCACTG | 0.375
ATGAGCCC | -0.00355
AATCAGAT | 0.329
ACCTGGCA | -0.145
CACTCCCC | -0.147
CCTTAGTA | -0.0218
ACGGCCGC | -0.0196
ATATAGTG | 0.0402
AACTTTGG | -0.0438
AACTATCA | 0.104
TGAGGAAA | -0.0935
GAAGCCTA | -0.143
GACGAGTA | 0.178

Sequence | PBM E-score
AAGCATTG | -0.159
CACTACAC | -0.0592
AATCACAA | 0.362
AGCGCTGG | 0.0943
CCAGTCGA | 0.00412
TGATTAAA | 0.418
AGTATGGC | 0.0363
AACTACTA | -0.0232
TGGACTAA | 0.348
ACGAATCT | 0.123
AATGCCCT | -0.232
GCGACCCC | -0.237
TACTAAGA | 0.113
TGACTAAA | 0.484
GTAATCAA | 0.325
AATACGCT | -0.136
GACGAGTC | 0.408
ACGATTCG | 0.0252
AAACTAAT | 0.243
CTGATTCC | 0.301
AGACTCAA | 0.444
CACTCTCC | -0.0733
AGTGACAA | 0.0598
CCCGGCGG | -0.182
AGATGACT | 0.487

Sequence | PBM E-score
ACCTCCAA | 0.0762
ATTGGATC | -0.0186
CATAGTGG | -0.088
AACTAAAC | -0.0459
CGATCACC | -0.0685
AGTAAGTC | 0.354
AGCCCCCT | -0.382
AGAGCTCG | -0.222
ATGTCATG | 0.214
AGGATGTC | 0.00214
GACACGCA | -0.104
ATTGAATA | 0.169
CGTCATCC | -0.131
ACTTAGTC | 0.435
CAGTCTTA | 0.278
AATTCGGT | 0.107
CTAGCACA | -0.147
ACTGCGTA | 0.0638
GTCTATCA | 0.0174
AAGTCGCA | 0.257
AGTCGCCC | 0.403
GAATCTCA | 0.101
AGTCAGAT | 0.427
CCTGGGAC | -0.363
GACTACTA | 0.417

Sequence | PBM E-score
ATCGAGAT | -0.151
ATGAGTGG | 0.193
CGCGACCC | -0.0841
ACGACTCC | 0.423
ATTTTGTA | 0.00667
ATCGCAGA | 0.0583
ACACTCTG | -0.0556
GGTCGTAA | -0.0401
CAGTCAAA | 0.254
CGGTCACA | -0.132
ACAAGTCC | -0.047
ACGCTATG | -0.064
AAAGTCCC | -0.235
GCGAGTCA | 0.485
CGATTCTA | 0.0229
CTTTAGAC | 0.108
ATTTCTTC | -0.058
GCGACTTA | 0.266
TAGAGTCA | 0.469
ACGAGAAT | -0.125
ACCTCCCT | -0.107
GATTCACA | 0.375
ACGTAGTG | -0.132
CGTGATCC | -0.251
CTTCTGTA | -0.0492

Sequence | PBM E-score
ACTCTTAG | 0.198
AGCTACCA | 0.0223
CGCAAGGA | -0.167
TTCAGCAA | -0.00768
CGTAATTA | -0.00543
AATGACCA | 0.0838
AGCGACGC | -0.273
AGCTGACG | -0.134
CATGTCTA | 0.205
AGTCGTAA | 0.378
ATTAATCA | 0.441
TCAGCGAA | 0.186
TGAGTCAA | 0.489
GCCTAGGC | -0.179
ACCCCTTA | -0.00226
AAACGGGG | -0.128
CCCGCTGC | -0.00295
GCTCATAC | -0.0113
GACTTAAA | 0.325
GTTAATCA | 0.451
GTCATCGA | 0.389
AAAGTGAG | 0.188
AATGGACC | 0.0237
GGCAGTCA | 0.445
AGTTCATG | 0.215

Sequence | PBM E-score
GGAATCAC | 0.418
AATAGAAA | -0.119
CGTCAGCC | -0.135
CTCAGTCA | 0.436
CCTAATTA | -0.151
CCTGAGTC | 0.461
AGCTGACC | -0.078
AATTTTGT | 0.161
GATGATGA | 0.256
GGTCACGA | 0.0181
CGTGATTA | 0.393
AGACTCAT | 0.467
AGTGACTG | 0.403
ACTCACCG | 0.384
AAGACTAG | 0.338
AGTCTTCA | 0.408
GGTCATTA | -0.0121
CTCCCCGA | -0.0625
CAGAAGTC | 0.293
TCGTCGCA | -0.0159
CAGGCATG | -0.133
AGAGAGTC | 0.409
GAAGTCAC | 0.433
AATCAGGC | 0.306
GCTAATTA | 0.0849

Sequence | PBM E-score
AAGACTGT | 0.254
ACCATGAT | 0.217
CGTCATGC | -0.173
CAAAAGCC | -0.227
TCCCAAGA | 0.0948
CACTCAAC | 0.0472
CACAGTCC | 0.132
ACTGACAC | 0.0326
CTGCCTAC | -0.0918
AATGCACA | -0.0113
AAGACTGA | 0.347
CGAAATCA | 0.309
GAGTCGCA | 0.438
AGTCACGG | 0.469
AATATCCG | -0.0742
ATAAAAAA | 0.112
AATTGACT | 0.391
ATGATTGA | 0.423
CGAGAACA | 0.0131
CGTGATGA | 0.104
